The whole screen tested about 13,000 compounds, of which about 3,200 (25%) showed an effect of 50% or more. The list shows a part of the results.
Test system: P. falciparum stage V gametocytes
Design: BacTiter-Glo ATP luminescence viability of purified stage V gametocytes in 384-well plates, per cent inhibition versus DMSO
Settings: 48 h, 5 µM; inhibitor

Row | Structure (SMILES) | % Inhibition [%]
1 | COc1ccc2nccc([C@@H](O)CN3CCC(NC(=O)/C=C/c4ccc5cc(C)[nH]c5c4)CC3)c2c1 [TCMDC-141041] | -19.17
2 | Oc1ccc2[nH]c(-c3cccc(F)c3)nc2c1CN1CCC(N2CCCC2)CC1 [TCMDC-136357] | -60.35
3 | O=S1(=O)C=C(c2ccccc2)CC1 [TCMDC-125863] | -1.513
4 | CCCC(C(=O)OCCN(CC)CC)(c1ccc(Cl)cc1)c1ccc(Cl)cc1 [TCMDC-141994] | 16.96
5 | Cc1cc(Nc2cccc(C#N)c2)nc(Nc2ccccc2C)n1 [TCMDC-133471] | -8.734
6 | CCOc1ccc(-c2nonc2NC(=O)c2ccco2)cc1OCC [TCMDC-125197] | 3.347
7 | COc1cc2c(cc1OCCN1CCC(N3CCCC3)CC1)N(C(=O)/C=C/c1ccccc1Cl)CC2 [TCMDC-140968] | 80.73
8 | Cc1nn(C)cc1C(C)Nc1nncc(-c2ccc(C(F)(F)F)cc2)n1 (stereo not drawn) [TCMDC-124694] | -19.2
9 | CCCc1cc(OC)c(CC2c3cc(O)c(Cl)cc3CCN2C)cc1OC (stereo not drawn) [TCMDC-137166] | 27.65
10 | CC(C)C(=O)n1ncc2c3c(N)nc(N)nc3ccc21 [TCMDC-137841] | -14.38
11 | O=C(Nc1cccc(-c2ccc(-c3nc4ccc(C(F)(F)F)cc4[nH]3)cc2)c1)c1csnn1 [TCMDC-136905] | 5.589
12 | COc1ccc(-c2cnc(N)c(-c3nc4ccc(Br)cc4[nH]3)c2)cc1 [TCMDC-133074] | -6.966
13 | CCNc1cc(C(=O)N[C@@H](Cc2ccccc2)[C@H](O)CNC(C)Cc2cccc(Cl)c2)cc(N2CCCCS2(=O)=O)c1 (stereo partly drawn) [TCMDC-135412] | 76.43
14 | CC(C)N1CCN(C(=O)c2ccc(CN(C)CCCN3CCN(c4cccc(Cl)c4Cl)CC3)s2)CC1 [TCMDC-136526] | 84.79
15 | CCC1(CC)N=C(N)N=C(N)N1OCc1ccc(Cl)c(Cl)c1 [TCMDC-131656] | 33.88
16 | CCCOc1cc(OCCC)cc(-c2cc(=O)c3ccccc3[nH]2)c1 [TCMDC-138943] | 63.29
17 | O=C(Nc1c(F)cccc1F)c1cccc(-c2nn3ccccc3c2-c2ccnc(Nc3cccc(-c4cnco4)c3)n2)c1 [TCMDC-135743] | -41.11
18 | FC(F)(F)c1cc(Nc2ccc(Oc3ccccc3)cc2)c2cc(-c3ccncc3)ccc2n1 [TCMDC-138549] | -36.95

Row | Structure (SMILES) | % Inhibition [%]
19 | CCC[C@@H]([C@@H](CC1CCCCC1)C(=O)NC(C(=O)Nc1nccs1)C(CC)c1ccccc1)N(O)C=O (stereo partly drawn) [TCMDC-137999] | -15.87
20 | CCN(CC)c1ccc2nc(N)nc(N)c2c1Cl [TCMDC-137857] | -7.537
21 | Cc1cnc2ccc(NS(=O)(=O)c3sc4ccc(Cl)cc4c3C)cc2c1N1CCNCC1 [TCMDC-139547] | 29.85
22 | O=C(Nc1ccc(Cl)cc1)c1ccc(CN2CCCN(Cc3ccsc3)CC2)cc1 [TCMDC-136415] | 6.883
23 | CC1CCCN(S(=O)(=O)c2cc(Br)cc3c2N(C(=O)C2CC2)CC3)C1 (stereo not drawn) [TCMDC-123872] | 16.45
24 | O=C(O)C(F)(F)F.c1cc(CN2CCN(c3ccncc3)CC2)cc(-c2ccc(-c3nc4ccccc4[nH]3)s2)c1 [TCMDC-132909] | 11.83
25 | O=S(=O)(c1ccc(OCc2ccc(Cl)cc2)cc1)c1cc2c(cc1OCc1ccccc1)CCN(CC1CC1)CC2 [TCMDC-134410] | 0.8378
26 | COc1cc2nc(NCC3CCN(C(=O)c4ccc(-c5ccc(C(=O)N(C)C)cc5C)cc4)CC3)nc(N)c2cc1OC [TCMDC-138182] | -26.73
27 | O=C(NC1CCC(CN2CCC(c3c[nH]c4ccccc34)CC2)CC1)NC12CC3CC(CC(C3)C1)C2 (stereo not drawn) [TCMDC-140204] | 96.25
28 | COc1ccc(F)cc1-c1ccc(C(=O)N2CCCN(c3ccc(C(F)(F)F)cn3)CC2)cc1 [TCMDC-133384] | -50.34
29 | COc1ccc2nc(NC3=NC(c4ccccn4)(c4ccccn4)C(=O)N3C)[nH]c2c1 [TCMDC-139288] | 10.34
30 | Cc1ncc([N+](=O)[O-])n1CCOC(=O)NC(Nc1ccc(Br)cc1)C(Cl)(Cl)Cl (stereo not drawn) [TCMDC-124219] | 76.02
31 | CCCC(C)NC[C@@H](O)[C@H](Cc1ccccc1)NC(=O)c1cc(C2CCCC2)cc(N2CCCCS2(=O)=O)c1 (stereo partly drawn) [TCMDC-135216] | 60.63
32 | CC(C)COc1ccc(Cl)cc1Cc1nc(-c2nc3ccc(CN(C)C)cc3[nH]2)co1 [TCMDC-136809] | -8.138
33 | CNC(=O)c1cc(S(=O)(=O)Nc2ccc(OC)cc2)cs1 [TCMDC-124815] | 61.29
34 | CCN(CC)CCN(Cc1ccc(-c2ccc(C(F)(F)F)cc2)cc1)C(=O)Cn1c(SCc2ccc(F)cc2)nc(=O)c2sccc21 [TCMDC-140572] | 78.9
35 | Cc1cc(N2CCN(C3CCCCC3)CC2)nc2cccc(O)c12 [TCMDC-124411] | 54.36
36 | CC(Cc1ccc(NC(=O)c2ccc(CNCCCCc3ccccc3)cc2)cc1)NCCc1cccc(Cl)c1 (stereo not drawn) [TCMDC-139866] | 129.2

Reference: article PMC4552634, “A New Set of Chemical Starting Points with Plasmodium falciparum Transmission-Blocking Potential for Antimalarial Drug Discovery” (PLoS ONE, 2015)
